Screening data from PubChem BioAssay.
This is a sample that favours compounds with a hit; in the whole collection about 2.7% have one here.
SENP8 block-1: inhibitors of human SENP8 protease | inhibition, % at 10 µM | purified SENP8, Z-RLRGG-aminoluciferin cleavage, luminescence | hit rate 1.2% among 330,000 | Q96LD8; in the data active = inhibition above about 50%
SENP8 block-2: blocks human SENP8 cleavage of Nedd8 substrate. Q96LD8. inhibition, % at 20 µM. recombinant SENP8, Nedd8 substrate fluorescence. hit rate 0.64% among 360,000; in the data active = inhibition mostly above about 40%, no sharp cut-off; inactive = mostly below about 27%
SENP7 inh: SENP7 protease inhibition; Q9BQF6; recombinant SENP7, Z-RLRGG-aminoluciferin luminescence, 40 min; inhibition, % at 5 µM; hit rate 1.5% among 330,000; AID 434973;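 active = inhibition above about 50% at the single test dose, limit read from the data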;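 also: plate controls were DMSO with enzyme for no effect and no enzyme buffer wells for full effect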
HSP90 refold inh: HSP90 refolding inhibition in rabbit reticulocyte lysate | inhibition, % at 5.6 µM | AID 1789 | hit rate 0.91% among 290,000 | luciferase refolding luminescence, 3 h;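 active = inhibition above the screen-wide mean plus 3 SD, computed separately per campaign, cut at about 16% in these data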;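 also: 0% = DMSO wells and 100% = 60 µM geldanamycin wells; inhibitors lower the luminescence because luciferase stays unfolded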
SENP6 block: inhibitors of human SENP6 protease. inhibition, % at 10 µM. AID 2599. hit rate 1.8% among 330,000. Q9GZR1. Recombinant SENP6 catalytic domain, aminoluciferin luminescence;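 active = inhibition above about 50% at the single tested dose, limit read from the data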;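 also: plate controls were DMSO wells with enzyme for no effect and DMSO wells lacking enzyme for full effect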
Target sequence (Q9GZR1 628-1112 limits assumed): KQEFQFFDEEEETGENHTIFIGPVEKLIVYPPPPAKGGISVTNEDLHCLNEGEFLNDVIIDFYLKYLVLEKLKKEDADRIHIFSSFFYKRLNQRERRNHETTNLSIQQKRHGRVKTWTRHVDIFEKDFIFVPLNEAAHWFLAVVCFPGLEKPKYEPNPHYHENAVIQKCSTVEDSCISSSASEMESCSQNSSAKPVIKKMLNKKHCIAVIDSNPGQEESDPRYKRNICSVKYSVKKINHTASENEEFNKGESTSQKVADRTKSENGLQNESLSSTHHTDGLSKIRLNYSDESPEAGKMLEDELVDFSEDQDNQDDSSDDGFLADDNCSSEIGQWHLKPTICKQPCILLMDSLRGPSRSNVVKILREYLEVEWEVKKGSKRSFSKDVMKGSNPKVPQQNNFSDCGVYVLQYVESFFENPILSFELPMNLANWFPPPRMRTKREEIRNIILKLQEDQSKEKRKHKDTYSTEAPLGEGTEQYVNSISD
SENP8 confirm: human SENP8 inhibition, confirmed. inhibition, % at 12.5 µM. shares compounds with SENP7 inh. Recombinant SENP8, Z-RLRGG-aminoluciferin luminescence, 60 min. hit rate 40% among 6,200;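 active = mean inhibition across replicates above about 50%, limit read from the data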
SENP6 conf: confirmation of human SENP6 protease inhibitors; shares compounds with SENP7 inh; recombinant SENP6, Z-RLRGG-aminoluciferin luminescence; inhibition, % at 12.5 µM; hit rate 58% among 6,200
SENP7 conf: confirmation of human SENP7 protease inhibitors; AID 488917; recombinant SENP7, Z-RLRGG-aminoluciferin luminescence, 40 min; hit rate 69% among 6,200; inhibition, % at 12.5 µM; shares compounds with SENP7 inh
Casp3 select: inhibits human caspase-3 in SENP selectivity test; inhibition, % at 12.5 µM; shares compounds with SENP7 inh; purified caspase-3, Z-DEVD-aminoluciferin luminescence, 60 min; AID 488918; hit rate 60% among 6,200;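 active = mean inhibition above about 50%, limit read from the data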;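 also: plate controls were enzyme with DMSO for no effect and wells without caspase-3 for full effect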
Luc interf: luminescence interference (SENP counter-screen). shares compounds with SENP7 inh. Pre-incubated SENP8/Z-RLRGG-aminoluciferin, luciferase luminescence interference. inhibition, % at 12.5 µM. hit rate 39% among 6,200;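 active = mean inhibition above about 50% when retested at one dose, limit read from the data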;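 also: plate controls were DMSO wells with completed reaction for no effect and substrate without enzyme for full effect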
* = called active by the depositor.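 The calls were made as follows, unless noted: active = mean inhibition above about 50% in the one-dose retest (limit read from the data); inactive = the rest.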

For Cc1ccc(NC(=O)CN2C(=O)S/C(=C/c3ccc(-c4cccc(C(=O)O)c4)o3)C2=O)cc1 the results were SENP8 block-2 -273 and HSP90 refold inh 0.
For O=C(O)c1ccc(COc2ccccc2[N+](=O)[O-])o1 the results were SENP8 block-1 15, SENP8 block-2 15, SENP7 inh 30, HSP90 refold inh -4, SENP6 block 57*, SENP8 confirm 46, SENP6 conf 35, SENP7 conf 71*, Casp3 select 11 and Luc interf 50*.
Screening Nc1ccc2oc(-c3cc(Br)ccc3Cl)nc2c1 returned SENP8 block-1 -1, SENP8 block-2 -100, SENP7 inh 8, HSP90 refold inh 5 and SENP6 block 11.
`COc1ccc2[nH]c(=O)c(CN(CCc3ccccc3)Cc3nnnn3CC3CCCO3)cc2c1` (stereo not drawn) gave SENP8 block-1 0, SENP8 block-2 -350, SENP7 inh 0, HSP90 refold inh 2 and SENP6 block -11.
`CNc1nc(N2CCc3ccccc32)ncc1F` gave SENP8 block-1 79*, SENP8 block-2 -8, SENP7 inh 5, HSP90 refold inh -2, SENP6 block 86*, SENP8 confirm 85*, SENP6 conf 86*, SENP7 conf 98*, Casp3 select 83* and Luc interf 87*.
For Cc1oc2c(c1C(=O)N1CCC(C)CC1)C(=O)c1ccccc1C2=O the results were SENP8 block-1 26, SENP7 inh 28, HSP90 refold inh 7, SENP6 block 55*, SENP8 confirm 18, SENP6 conf 52*, SENP7 conf 18, Casp3 select 35 and Luc interf 0.
For Cc1c(C(=O)NC2=NCCS2)oc2ccccc12 the results were SENP8 block-1 70*, SENP8 block-2 11, SENP7 inh 86*, HSP90 refold inh 13, SENP6 block 86*, SENP8 confirm 81*, SENP6 conf 83*, SENP7 conf 98*, Casp3 select 93* and Luc interf 87*.
Cn1c(-c2ccccc2)cccc1=O was read as SENP8 block-1 -1, SENP8 block-2 2, SENP7 inh -6, HSP90 refold inh 1 and SENP6 block -6.
Screening Nc1[nH]n(-c2ccccc2)c(=O)c1N=Nc1ccccc1[N+](=O)[O-] returned SENP8 block-1 2, SENP8 block-2 11, SENP7 inh 61*, HSP90 refold inh -5, SENP6 block -54, SENP8 confirm 19, SENP6 conf 16, SENP7 conf 9, Casp3 select 7 and Luc interf -1.
Clc1ccc(Br)cc1-c1nc(-c2cccnc2)no1 was read as HSP90 refold inh -1.
For C(=C\c1ccccc1)/C=N/Nc1nc2ccccc2s1 the results were SENP8 block-1 44, SENP8 block-2 -166, SENP7 inh 32, HSP90 refold inh -2, SENP6 block 51*, SENP8 confirm 32, SENP6 conf 43, SENP7 conf 42, Casp3 select 11 and Luc interf 41.
For Cc1ccc2sc(NC(=O)CSc3nc(C)cc(C)c3C#N)nc2c1 the results were SENP8 block-1 -5, SENP8 block-2 -294, SENP7 inh -1, HSP90 refold inh 2 and SENP6 block 3.
For COc1ccc(NS(=O)(=O)c2cc(NC(=O)CCNC(C)=O)ccc2N2CCOCC2)cc1 the results were SENP8 block-1 11, SENP8 block-2 10, SENP7 inh -12 and SENP6 block -2.
